The values that follow come from article PMC7862700, “An all-to-all approach to the identification of sequence-specific readers for epigenetic DNA modifications on cytosine”.

What all share (assay): DAPPL (digital affinity profiling via proximity ligation, sequencing); 10 mM Tris-HCl pH 7.5, 50 mM NaCl, 1 mM DTT, 4% glycerol, room temperature, 30 min; GST-TFs on glutathione beads, 16-mer random dsDNA library, 0.1% formaldehyde crosslink after washing; high values mean tight binding
The target in one experiment is T1, FLI1 (Homo sapiens, UniProt Q01543 1-452).
T1 sequence: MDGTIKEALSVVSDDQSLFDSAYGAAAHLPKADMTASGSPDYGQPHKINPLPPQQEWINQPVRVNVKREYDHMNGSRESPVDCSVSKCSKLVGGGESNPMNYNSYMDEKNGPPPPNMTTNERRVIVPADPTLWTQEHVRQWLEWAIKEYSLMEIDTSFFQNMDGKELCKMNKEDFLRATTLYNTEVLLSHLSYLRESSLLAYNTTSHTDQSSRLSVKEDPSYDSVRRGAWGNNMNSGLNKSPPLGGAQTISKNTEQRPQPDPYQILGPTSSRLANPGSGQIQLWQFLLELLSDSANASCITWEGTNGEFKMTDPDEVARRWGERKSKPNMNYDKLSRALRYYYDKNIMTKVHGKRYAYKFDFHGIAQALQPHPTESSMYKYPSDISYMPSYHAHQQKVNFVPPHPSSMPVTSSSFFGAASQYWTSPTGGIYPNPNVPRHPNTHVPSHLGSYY
As to conditions: protein: recombinant; tags: N-terminal GST; dsDNA, one strand shown. The procedure, abridged: (§1)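 Human transcription factors were made in yeast as GST fusions, captured on glutathione beads and barcoded with DNA. With a tag-only sample included, the pool was incubated with 200 nmole of a random double-stranded 16-mer DNA library in Tris/NaCl/DTT/glycerol buffer at room temperature for 30 min, then crosslinked with 0.1% formaldehyde after washing, ligated by proximity, amplified and sequenced. For binding signal, each hexamer's read frequency for a factor is divided by its frequency for the tag-only sample.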

In a further experiment the target is T2, ELK1 (Homo sapiens, UniProt P19419 1-428).
T2 sequence: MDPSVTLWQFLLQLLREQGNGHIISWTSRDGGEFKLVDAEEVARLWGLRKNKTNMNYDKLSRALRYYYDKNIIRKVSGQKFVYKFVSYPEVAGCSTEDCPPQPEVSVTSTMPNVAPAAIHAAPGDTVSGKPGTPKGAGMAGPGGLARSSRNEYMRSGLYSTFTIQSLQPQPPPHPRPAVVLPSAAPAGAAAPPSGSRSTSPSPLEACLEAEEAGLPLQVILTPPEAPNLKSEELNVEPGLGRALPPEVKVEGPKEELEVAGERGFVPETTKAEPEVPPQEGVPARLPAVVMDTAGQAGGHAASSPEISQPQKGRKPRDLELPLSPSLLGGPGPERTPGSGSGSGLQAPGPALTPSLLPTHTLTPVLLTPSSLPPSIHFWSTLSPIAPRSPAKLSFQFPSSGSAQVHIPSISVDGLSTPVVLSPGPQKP
The settings on record: protein: recombinant; tags: N-terminal GST; dsDNA, one strand shown. The method, boiled down:
as §1

A further experiment has as its target T3, GABPA (Homo sapiens, UniProt Q06546 1-454).
T3 sequence: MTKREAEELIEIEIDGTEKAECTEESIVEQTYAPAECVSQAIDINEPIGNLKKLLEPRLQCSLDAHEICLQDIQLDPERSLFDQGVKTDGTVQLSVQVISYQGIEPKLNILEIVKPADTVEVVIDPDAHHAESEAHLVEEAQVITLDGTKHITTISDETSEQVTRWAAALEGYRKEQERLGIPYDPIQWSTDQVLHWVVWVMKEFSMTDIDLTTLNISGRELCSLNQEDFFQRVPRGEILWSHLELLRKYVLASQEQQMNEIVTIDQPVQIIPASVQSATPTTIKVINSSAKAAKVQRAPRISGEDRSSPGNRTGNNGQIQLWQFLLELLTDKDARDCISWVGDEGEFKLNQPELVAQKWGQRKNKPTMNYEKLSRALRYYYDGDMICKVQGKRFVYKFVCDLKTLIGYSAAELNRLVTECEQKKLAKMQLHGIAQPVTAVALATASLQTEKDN
As to conditions: protein: recombinant; tags: N-terminal GST; dsDNA, one strand shown. The method, boiled down:
as §1

In the next experiment the target is T4, ERG (Homo sapiens, UniProt P11308 1-479).
T4 sequence: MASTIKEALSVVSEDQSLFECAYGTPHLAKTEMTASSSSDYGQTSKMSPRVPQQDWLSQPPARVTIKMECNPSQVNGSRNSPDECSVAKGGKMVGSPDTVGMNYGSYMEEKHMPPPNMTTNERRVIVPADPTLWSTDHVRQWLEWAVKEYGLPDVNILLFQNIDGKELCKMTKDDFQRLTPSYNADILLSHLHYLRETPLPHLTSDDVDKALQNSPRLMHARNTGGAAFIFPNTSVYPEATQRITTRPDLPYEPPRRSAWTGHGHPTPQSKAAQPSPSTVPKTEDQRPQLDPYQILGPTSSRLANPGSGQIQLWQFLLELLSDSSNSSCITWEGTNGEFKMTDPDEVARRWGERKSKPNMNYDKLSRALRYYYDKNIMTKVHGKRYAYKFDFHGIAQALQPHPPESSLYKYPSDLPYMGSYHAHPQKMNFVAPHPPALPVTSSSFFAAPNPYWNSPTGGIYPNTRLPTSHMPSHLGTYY
As to conditions: protein: recombinant; tags: N-terminal GST; dsDNA, one strand shown. The method, boiled down: as §1

The target in another experiment is ELF1 (Homo sapiens, UniProt P32519 1-619). The settings on record: protein: recombinant; tags: N-terminal GST; dsDNA, one strand shown. The procedure, abridged: as §1
For a further experiment, the target named is T5, EHF (Homo sapiens, UniProt Q9NZC4 1-300).
T5 sequence: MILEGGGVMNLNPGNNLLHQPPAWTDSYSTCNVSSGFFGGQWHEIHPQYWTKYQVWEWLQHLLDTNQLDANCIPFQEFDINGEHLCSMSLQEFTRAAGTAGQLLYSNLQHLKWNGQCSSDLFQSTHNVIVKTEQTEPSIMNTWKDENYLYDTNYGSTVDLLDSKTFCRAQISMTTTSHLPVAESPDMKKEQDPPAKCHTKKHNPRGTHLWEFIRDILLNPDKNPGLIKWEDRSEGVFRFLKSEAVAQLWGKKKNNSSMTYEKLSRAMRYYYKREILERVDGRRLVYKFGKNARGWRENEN
As to conditions: protein: recombinant; tags: N-terminal GST; dsDNA, one strand shown. The method, boiled down: as §1

In the next experiment the target is SPI1 (Homo sapiens, UniProt P17947 1-270). The settings on record: protein: recombinant; tags: N-terminal GST; dsDNA, one strand shown. The procedure, abridged: as §1
The target in a further experiment is SPIB (Homo sapiens, UniProt Q01892 1-262). As to conditions: protein: recombinant; tags: N-terminal GST; dsDNA, one strand shown. The procedure, abridged: as §1
Another experiment has as its target T6, ELK3 (Homo sapiens, UniProt P41970 1-407).
T6 sequence: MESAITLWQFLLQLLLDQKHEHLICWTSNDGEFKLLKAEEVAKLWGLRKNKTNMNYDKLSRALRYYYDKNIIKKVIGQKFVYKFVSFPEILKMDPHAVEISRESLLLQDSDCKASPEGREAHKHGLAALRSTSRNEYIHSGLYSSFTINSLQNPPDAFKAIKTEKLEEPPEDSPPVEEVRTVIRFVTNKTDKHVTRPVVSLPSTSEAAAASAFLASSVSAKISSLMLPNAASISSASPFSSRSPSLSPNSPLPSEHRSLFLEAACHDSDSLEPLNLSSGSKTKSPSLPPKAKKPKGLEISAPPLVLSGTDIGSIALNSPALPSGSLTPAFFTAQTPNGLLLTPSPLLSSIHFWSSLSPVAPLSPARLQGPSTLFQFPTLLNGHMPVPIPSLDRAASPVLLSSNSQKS
As to conditions: protein: recombinant; tags: N-terminal GST; dsDNA, one strand shown. The procedure, abridged:
as §1

The target in the next experiment is T7, FEV (Homo sapiens, UniProt Q99581 1-238).
T7 sequence: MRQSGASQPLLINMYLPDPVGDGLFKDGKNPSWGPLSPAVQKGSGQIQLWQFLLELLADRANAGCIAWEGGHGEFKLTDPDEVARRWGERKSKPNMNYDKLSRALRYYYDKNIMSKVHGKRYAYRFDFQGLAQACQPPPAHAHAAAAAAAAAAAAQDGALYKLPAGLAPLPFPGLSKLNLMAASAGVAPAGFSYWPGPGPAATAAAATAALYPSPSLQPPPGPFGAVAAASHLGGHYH
As to conditions: protein: recombinant; tags: N-terminal GST; dsDNA, one strand shown. The method, boiled down: as §1

The next experiment concerns the target ETV5 (Homo sapiens, UniProt P41161 1-510). As to conditions: protein: recombinant; tags: N-terminal GST; dsDNA, one strand shown. The procedure, abridged: as §1
Another experiment concerns the target HSF1 (Homo sapiens, UniProt Q00613 1-529). As to conditions: protein: recombinant; tags: N-terminal GST; chain copies: 3; dsDNA, one strand shown. The method, boiled down:
as §1

Another experiment has as its target T8, SPIC (Homo sapiens, UniProt Q8N5J4 1-248).
T8 sequence: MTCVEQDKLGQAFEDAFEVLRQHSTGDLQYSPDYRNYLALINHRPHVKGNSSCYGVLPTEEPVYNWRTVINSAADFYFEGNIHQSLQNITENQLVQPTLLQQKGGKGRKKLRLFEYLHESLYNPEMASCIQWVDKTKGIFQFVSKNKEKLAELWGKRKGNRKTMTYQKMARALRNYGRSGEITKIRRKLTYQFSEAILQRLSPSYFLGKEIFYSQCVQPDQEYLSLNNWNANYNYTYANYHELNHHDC
The settings on record: protein: recombinant; tags: N-terminal GST; dsDNA, one strand shown. The method, boiled down: as §1

In another experiment the target is ELF4 (Homo sapiens, UniProt Q99607 1-663). As to conditions: protein: recombinant; tags: N-terminal GST; dsDNA, one strand shown. The method, boiled down:
as §1

A further experiment deals with T9, ELK4 (Homo sapiens, UniProt P28324-2 1-405).
T9 sequence: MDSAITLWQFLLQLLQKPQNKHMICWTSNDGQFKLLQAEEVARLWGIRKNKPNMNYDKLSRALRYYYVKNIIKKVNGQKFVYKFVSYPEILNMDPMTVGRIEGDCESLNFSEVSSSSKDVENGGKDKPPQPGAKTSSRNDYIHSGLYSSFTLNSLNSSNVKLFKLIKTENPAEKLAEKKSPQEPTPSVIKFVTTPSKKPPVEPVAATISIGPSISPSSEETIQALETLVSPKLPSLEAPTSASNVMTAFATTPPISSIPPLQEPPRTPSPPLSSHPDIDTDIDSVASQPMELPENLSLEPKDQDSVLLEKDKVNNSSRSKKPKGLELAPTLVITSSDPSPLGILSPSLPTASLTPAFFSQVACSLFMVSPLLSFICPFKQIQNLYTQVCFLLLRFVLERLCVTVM
The settings on record: protein: recombinant; tags: N-terminal GST; dsDNA, one strand shown. The procedure, abridged: as §1

Another experiment has as its target T10, ETV2 (Homo sapiens, UniProt O00321 1-342).
T10 sequence: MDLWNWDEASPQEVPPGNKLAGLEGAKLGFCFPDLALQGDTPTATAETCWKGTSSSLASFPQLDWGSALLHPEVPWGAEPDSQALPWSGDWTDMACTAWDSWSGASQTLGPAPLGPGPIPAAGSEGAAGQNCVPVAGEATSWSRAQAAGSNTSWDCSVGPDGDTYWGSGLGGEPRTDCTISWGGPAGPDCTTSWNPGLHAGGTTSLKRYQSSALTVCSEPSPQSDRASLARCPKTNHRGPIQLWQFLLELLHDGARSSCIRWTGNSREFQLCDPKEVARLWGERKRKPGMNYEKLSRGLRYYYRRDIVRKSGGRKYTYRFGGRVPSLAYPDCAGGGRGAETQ
The settings on record: protein: recombinant; tags: N-terminal GST; dsDNA, one strand shown. The method, boiled down: as §1

In another experiment the target is T11, ELF3 (Homo sapiens, UniProt P78545 1-371).
T11 sequence: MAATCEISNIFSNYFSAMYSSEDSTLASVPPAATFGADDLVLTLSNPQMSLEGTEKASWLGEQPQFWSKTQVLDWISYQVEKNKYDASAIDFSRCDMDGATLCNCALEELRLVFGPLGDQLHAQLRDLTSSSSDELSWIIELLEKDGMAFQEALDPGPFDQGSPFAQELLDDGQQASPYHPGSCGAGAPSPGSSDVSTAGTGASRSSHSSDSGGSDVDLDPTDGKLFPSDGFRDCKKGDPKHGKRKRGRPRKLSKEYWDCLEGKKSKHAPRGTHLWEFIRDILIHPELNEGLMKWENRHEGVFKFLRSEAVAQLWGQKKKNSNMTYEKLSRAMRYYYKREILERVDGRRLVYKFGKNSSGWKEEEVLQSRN
The settings on record: protein: recombinant; tags: N-terminal GST; dsDNA, one strand shown. The method, boiled down:
as §1

The next experiment concerns the target ETV1 (Homo sapiens, UniProt P50549 1-477). The settings on record: protein: recombinant; tags: N-terminal GST; dsDNA, one strand shown. The method, boiled down: as §1

Sequence of SPIB (Q01892 whole entry): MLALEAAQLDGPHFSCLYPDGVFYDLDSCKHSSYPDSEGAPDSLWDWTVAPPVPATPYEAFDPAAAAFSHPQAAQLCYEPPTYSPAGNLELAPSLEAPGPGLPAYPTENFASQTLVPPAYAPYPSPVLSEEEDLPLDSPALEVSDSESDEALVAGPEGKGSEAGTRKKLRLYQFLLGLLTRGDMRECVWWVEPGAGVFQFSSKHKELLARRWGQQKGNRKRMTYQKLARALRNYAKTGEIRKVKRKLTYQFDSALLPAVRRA
Sequence of ELF4 (Q99607 whole entry): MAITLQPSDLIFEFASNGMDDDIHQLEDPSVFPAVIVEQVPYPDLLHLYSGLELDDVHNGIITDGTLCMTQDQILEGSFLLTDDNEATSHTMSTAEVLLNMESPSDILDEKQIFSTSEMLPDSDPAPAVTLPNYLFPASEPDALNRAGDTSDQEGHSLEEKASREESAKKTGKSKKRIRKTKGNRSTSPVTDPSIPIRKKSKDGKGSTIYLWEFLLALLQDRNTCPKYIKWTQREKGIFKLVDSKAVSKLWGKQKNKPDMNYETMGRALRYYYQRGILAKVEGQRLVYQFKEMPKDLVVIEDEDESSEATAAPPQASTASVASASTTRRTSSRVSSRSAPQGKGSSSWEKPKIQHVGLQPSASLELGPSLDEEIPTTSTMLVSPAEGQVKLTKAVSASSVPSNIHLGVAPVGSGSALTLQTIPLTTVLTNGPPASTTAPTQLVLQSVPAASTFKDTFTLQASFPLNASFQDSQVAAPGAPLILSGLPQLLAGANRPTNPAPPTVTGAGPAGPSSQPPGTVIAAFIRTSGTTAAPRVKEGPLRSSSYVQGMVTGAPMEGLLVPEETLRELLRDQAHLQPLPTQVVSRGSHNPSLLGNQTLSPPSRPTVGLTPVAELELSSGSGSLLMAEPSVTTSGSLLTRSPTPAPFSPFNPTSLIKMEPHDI
Sequence of HSF1 (Q00613 whole entry): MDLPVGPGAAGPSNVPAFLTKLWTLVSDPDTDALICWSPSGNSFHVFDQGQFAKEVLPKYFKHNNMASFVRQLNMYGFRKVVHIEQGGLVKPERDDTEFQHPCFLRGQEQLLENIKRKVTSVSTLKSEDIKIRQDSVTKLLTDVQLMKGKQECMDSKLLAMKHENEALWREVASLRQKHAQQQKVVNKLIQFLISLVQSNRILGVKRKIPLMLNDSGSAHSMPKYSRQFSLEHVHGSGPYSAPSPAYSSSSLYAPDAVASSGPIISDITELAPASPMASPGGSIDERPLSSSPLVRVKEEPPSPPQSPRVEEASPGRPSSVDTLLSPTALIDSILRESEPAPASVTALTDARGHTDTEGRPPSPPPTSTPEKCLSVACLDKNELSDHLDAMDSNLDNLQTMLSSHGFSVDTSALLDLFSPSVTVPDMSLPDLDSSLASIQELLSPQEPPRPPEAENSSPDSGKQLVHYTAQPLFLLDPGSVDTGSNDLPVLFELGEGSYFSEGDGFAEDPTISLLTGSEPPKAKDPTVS
Sequence of ETV5 (P41161 whole entry): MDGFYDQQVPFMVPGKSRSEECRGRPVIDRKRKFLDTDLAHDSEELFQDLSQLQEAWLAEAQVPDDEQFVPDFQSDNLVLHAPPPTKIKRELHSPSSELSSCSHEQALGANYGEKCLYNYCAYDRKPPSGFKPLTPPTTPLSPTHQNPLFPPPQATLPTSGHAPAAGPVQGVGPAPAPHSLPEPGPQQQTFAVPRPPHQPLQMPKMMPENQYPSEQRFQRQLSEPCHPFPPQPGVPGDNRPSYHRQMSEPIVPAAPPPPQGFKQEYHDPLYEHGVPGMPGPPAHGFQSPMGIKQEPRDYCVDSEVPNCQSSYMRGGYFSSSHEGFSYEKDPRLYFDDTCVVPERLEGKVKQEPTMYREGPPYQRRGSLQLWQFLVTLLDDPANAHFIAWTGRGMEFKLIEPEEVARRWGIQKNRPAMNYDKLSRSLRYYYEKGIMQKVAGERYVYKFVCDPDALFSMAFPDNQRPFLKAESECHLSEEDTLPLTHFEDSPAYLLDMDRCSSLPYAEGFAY
Sequence of ETV1 (P50549 whole entry): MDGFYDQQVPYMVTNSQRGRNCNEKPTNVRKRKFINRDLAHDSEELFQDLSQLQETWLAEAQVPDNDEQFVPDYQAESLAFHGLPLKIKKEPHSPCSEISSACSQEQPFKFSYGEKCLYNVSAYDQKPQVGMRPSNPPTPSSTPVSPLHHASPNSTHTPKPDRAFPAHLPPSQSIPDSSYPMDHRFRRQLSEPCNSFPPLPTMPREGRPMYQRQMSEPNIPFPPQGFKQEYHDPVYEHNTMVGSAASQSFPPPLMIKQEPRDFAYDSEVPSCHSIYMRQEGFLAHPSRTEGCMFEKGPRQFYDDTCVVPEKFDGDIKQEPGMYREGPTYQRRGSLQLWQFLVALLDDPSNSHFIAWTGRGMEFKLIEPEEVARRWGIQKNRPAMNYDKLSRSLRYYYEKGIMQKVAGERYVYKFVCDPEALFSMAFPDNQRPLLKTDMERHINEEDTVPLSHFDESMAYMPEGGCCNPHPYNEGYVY
Sequence of ELF1 (P32519 whole entry): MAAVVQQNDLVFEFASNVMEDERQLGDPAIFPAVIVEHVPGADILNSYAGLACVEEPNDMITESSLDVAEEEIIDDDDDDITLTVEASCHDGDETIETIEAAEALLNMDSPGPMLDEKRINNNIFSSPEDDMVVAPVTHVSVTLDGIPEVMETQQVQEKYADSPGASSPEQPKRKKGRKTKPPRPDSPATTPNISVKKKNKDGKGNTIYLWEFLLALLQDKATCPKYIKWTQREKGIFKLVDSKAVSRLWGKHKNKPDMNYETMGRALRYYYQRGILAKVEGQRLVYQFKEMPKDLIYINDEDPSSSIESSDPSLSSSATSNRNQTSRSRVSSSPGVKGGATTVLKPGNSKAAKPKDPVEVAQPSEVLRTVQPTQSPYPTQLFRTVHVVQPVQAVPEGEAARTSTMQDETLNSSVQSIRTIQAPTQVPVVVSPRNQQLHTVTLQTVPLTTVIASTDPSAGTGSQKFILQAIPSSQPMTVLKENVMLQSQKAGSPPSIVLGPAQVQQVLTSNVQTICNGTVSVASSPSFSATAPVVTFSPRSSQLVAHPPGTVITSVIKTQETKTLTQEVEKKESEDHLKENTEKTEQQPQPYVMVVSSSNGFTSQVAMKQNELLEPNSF

On to ATGTGC, for which the binding signal with FLI1 was 1.05 fold enrichment (6-mer frequency, TF over GST control); in the experiment with ELK1 it was 1.1 fold enrichment (6-mer frequency, TF over GST control); in the experiment with GABPA it was 1.1 fold enrichment (6-mer frequency, TF over GST control); with ERG, 1.14 fold enrichment (6-mer frequency, TF over GST control); in the experiment with ELF1 it was 1.19 fold enrichment (6-mer frequency, TF over GST control); in the experiment with EHF it was 1.05 fold enrichment (6-mer frequency, TF over GST control). Besides, the binding signal was 1.06 fold enrichment (6-mer frequency, TF over GST control) with SPI1; 1.15 fold enrichment (6-mer frequency, TF over GST control) in the experiment with SPIB; 1.09 fold enrichment (6-mer frequency, TF over GST control) in the experiment with ELK3; 1.16 fold enrichment (6-mer frequency, TF over GST control) in the experiment with FEV; 1.16 fold enrichment (6-mer frequency, TF over GST control) in the experiment with ETV5; 1.02 fold enrichment (6-mer frequency, TF over GST control) with HSF1. The binding signal with SPIC is 1.17 fold enrichment (6-mer frequency, TF over GST control); with ELF4, 1.17 fold enrichment (6-mer frequency, TF over GST control); with ELK4 it was 1.21 fold enrichment (6-mer frequency, TF over GST control); with ETV2, 1.11 fold enrichment (6-mer frequency, TF over GST control); in the experiment with ELF3 it was 1.1 fold enrichment (6-mer frequency, TF over GST control); with ETV1, 1.05 fold enrichment (6-mer frequency, TF over GST control).
